Laboratory results from the supplement of paper PMC6555819.

The sequences below were run on PPARg:RXRa 30nM:10nM, anti-RXR (NR concentration 30 nM, RXRa partner concentration 10 nM) (assay: PBM binding z-score (relative to random genomic background probes); higher = stronger binding; sequences stand for … in GC…GCGATTGACAGCGTAGAATGAAGG).
How it was run: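 Custom Agilent 4×180K protein-binding microarrays carried double-stranded probes. Their 34-nt variable regions held direct-repeat seeds, single-nucleotide variants, half-site ablations and random human genomic background sequences. Arrays were incubated 1 h with ligand-free nuclear receptor dimers in PBS pH 7.4, 2% milk, 0.02% Triton X-100, 1 mM DTT, 0.2 mg/mL BSA and 0.4 mg/ml salmon testes DNA. Antibodies against each partner (one per run) detected binding, and scanned fluorescence was regression-normalized. Binding z-scores use random background probes as reference.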

Q: TCATCTAGGTAATACAGGTGAAAGTCGGCATCTA was tested. Which PBM binding z-score did it give?
A: Its PBM binding z-score is 3.85.

Q: How did the PBM binding z-score turn out when CGTCCAAGGTCAGAAGGTCAGTGAAAGCGACGTG was run?
A: Its PBM binding z-score is 0.861.

Q: With CATACAGGGTCAGCTAAGCCAGAGTAGGGACGGC as the sequence, how does the PBM binding z-score read?
A: The PBM binding z-score was 0.539.

Q: TATACAGGGTCAGAGGCCAGAGTACGAATGTCGA was tested. Which PBM binding z-score did it give?
A: The PBM binding z-score was 3.23.

Q: GGATCGAGGGCATTCGAGTTGATAGCATGGCGAT was tested. Which PBM binding z-score did it give?
A: Its PBM binding z-score is -0.121.

Q: Which PBM binding z-score does the source give for ACTAGTTGGTCAGCTGTGGTCACACACAATTCGG here?
A: The PBM binding z-score was -0.147.

Q: Which PBM binding z-score does the source give for TCGAGTAGGTTAGGGGCACTCAGAATGGCGTCGA here?
A: The PBM binding z-score was 0.959.

Q: CCTAGAAGGCCAATCTGGGTCACTCAAGGCTTGA was tested. Which PBM binding z-score did it give?
A: Its PBM binding z-score is 0.176.

Q: With ACTTACGAGTCAACGAGGTTATAGCACGCGTATA as the sequence, how does the PBM binding z-score read?
A: The PBM binding z-score was 0.564.

Q: Which PBM binding z-score does the source give for TAGCCTAGGTCATGGGCTAGTATACCACGCGAAC here?
A: The PBM binding z-score was 0.951.

Q: With TCTGCTAGGTCAACGATGGTCATCTAATCTGCTA as the sequence, how does the PBM binding z-score read?
A: Its PBM binding z-score is 2.08.

Q: For TCTATTAGCTGATTAGGGCAACCGAAACAGCGGA, which PBM binding z-score is on record?
A: The PBM binding z-score was 2.86.

Q: Which PBM binding z-score does the source give for CTCGAAAGGTGGGTTGAGGTGAGTATACGGATAA here?
A: Its PBM binding z-score is -0.0559.

Q: CGTCCAAGGTCATAGGAAGTCAGTGAAGACAGAT was tested. Which PBM binding z-score did it give?
A: Its PBM binding z-score is 1.57.

Q: For ATCTATAGGTAACAAGTTCAGTGAAAGAGAGGAC, which PBM binding z-score is on record?
A: The PBM binding z-score was 0.781.

Q: TCGTGTAGATCAAGCAGGTTAAGAAAGCCTGAGT was tested. Which PBM binding z-score did it give?
A: Its PBM binding z-score is 2.07.

Q: How did the PBM binding z-score turn out when CCTGGGAGGACAACAGGAGGTCAGAGCTGCCAGA was run?
A: The PBM binding z-score was -0.563.

Q: For AGAATGAGGGTATACGTAGATCAGGGAAGAAAGT, which PBM binding z-score is on record?
A: Its PBM binding z-score is 0.337.

Q: How did the PBM binding z-score turn out when AATACAGGGTCACTAGGCTAGAGTAGGTACGAAT was run?
A: Its PBM binding z-score is 2.53.

Q: TCGAGTAGGTTACTAATGGGGCATTCAGCTTTCT was tested. Which PBM binding z-score did it give?
A: The PBM binding z-score was 0.939.

Q: For GTACCAACGTGAATAGGTCGTTGATGAGTAGGCG, which PBM binding z-score is on record?
A: Its PBM binding z-score is -0.124.

Q: For CCTACTGGGCCATCAGGTTATTGATATCAACGTT, which PBM binding z-score is on record?
A: The PBM binding z-score was 0.473.

Q: For ATCTCTAGGTAAGACTCAGTTCATTGAAGAACGC, which PBM binding z-score is on record?
A: Its PBM binding z-score is 0.0967.

Q: Which PBM binding z-score does the source give for CCTTACGGGTGAAGGTTATAGCACGGGTGGTACG here?
A: Its PBM binding z-score is -0.0216.

Q: With ACCTCTAGGTAAAAGTTCAGTGAATCCCGAGGAT as the sequence, how does the PBM binding z-score read?
A: Its PBM binding z-score is 6.26.

Q: CGTCAAAGTTCAACTAAGGTGACGTAAAGCACGC was tested. Which PBM binding z-score did it give?
A: The PBM binding z-score was 2.52.

Q: How did the PBM binding z-score turn out when CATACTGGGCCATCAGGTCATTGATATCAACGTT was run?
A: The PBM binding z-score was 1.42.

Q: With CCGACTGGGGCATAAGGTTACAATAAGCCAGCCC as the sequence, how does the PBM binding z-score read?
A: The PBM binding z-score was 0.985.

Q: For CGAACTAGGTCAGAACAGGACAGTGCAGGATGAT, which PBM binding z-score is on record?
A: Its PBM binding z-score is 1.84.

Q: With CAAACTTGGTCAAAGGTCAAAGTCGAGCCAACCA as the sequence, how does the PBM binding z-score read?
A: Its PBM binding z-score is 10.4.

Q: TCATATAGGCAAATGCTAGGTGAAAGTCCGATCT was tested. Which PBM binding z-score did it give?
A: The PBM binding z-score was 3.12.

Q: For ATCTCTATGTAAAGATAGTTCAGTGAATGCAAAT, which PBM binding z-score is on record?
A: Its PBM binding z-score is 0.319.

Q: Which PBM binding z-score does the source give for GTACCAAGGAGAATAGGTCGTTGATGAGTAGGCG here?
A: The PBM binding z-score was -0.237.

Q: For TATACAGGGCCAAAGGCCAGAGTACGAATGTCGA, which PBM binding z-score is on record?
A: The PBM binding z-score was 2.62.

Q: For GCTGCTAGGTCAGGTTGCTCAGCTAACGGGTACG, which PBM binding z-score is on record?
A: Its PBM binding z-score is -0.602.

Q: With AGTCAAAGTTCAGGGCGAGGTAACGTAAAGCACG as the sequence, how does the PBM binding z-score read?
A: The PBM binding z-score was 1.76.

Q: ACCTACGGGTCAACGAGGTTATAGCACGCGTATA was tested. Which PBM binding z-score did it give?
A: Its PBM binding z-score is 1.47.

Q: TCTGCTAAGTCAGTTGGTCAGCTAACGAGCTGCC was tested. Which PBM binding z-score did it give?
A: The PBM binding z-score was 1.09.

Q: TATCCTAGGTCATGGGCCAGTATACCACGCGAAC was tested. Which PBM binding z-score did it give?
A: The PBM binding z-score was 3.05.
